38 compounds from PubChem BioAssay (NCI) can be followed below.

The structures appear in SMILES notation. Compounds without any hit were thinned out: in the full panel of roughly 83,000, 20% have a hit.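 Each cell line was grown in a 96-well plate and treated with one concentration of compound for 48 hours. Values below 10 were considered active.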 Values without a mark were called inactive. Calls of active or inactive are those of the source.

The first experiment has as its system SF-539 CNS. Description: NCI-60 one-dose screen, 48 h (100 = growth as untreated, 0 = no growth, -100 = all killed). The conditions noted are these: 10 µM unless noted.
In the case of `COc1ccc(/C=N/Nc2cc(=O)[nH]c3ccc(Cl)cc23)cc1`, the growth was 97.2%.

Consider `CCCCCCN(CCCCCC)c1ccc(/C=C2/SC(=O)NC2=O)c(C)c1`, for which the growth is 117%.

For `CC(=O)Oc1ccccc1C(=O)N=C1[Se]CCCN1C(=O)c1ccccc1OC(C)=O`, the growth was -42.5% (active).

For `CC(C)OC(=O)Nc1ccc(-c2nc(-c3cccc(OCCN4CCOCC4)c3)c(-c3ccnc(Br)c3)[nH]2)cc1`, the growth is -0.0542% (active).

As for `Cc1cc2nc3ccc(N=Nc4ccc(N(C)C)cc4)cc3n(-c3ccccc3)c-2cc1=N`, the growth was -89.4% (active).

Turning to `CCCCn1c(-c2ccc(-c3nc(-c4ccc(Cl)cc4)no3)cc2)nc(-c2ccccc2)c1-c1ccccc1`, the growth was 85.5%.

Consider `Oc1c(I)cc(I)cc1CNCCCN(Cc1ccccn1)Cc1ccccn1`, for which the growth was -88.3% (active).

Take `C/C(=N/NC(N)=S)c1sc(Nc2cccc(Cl)c2)nc1C`: the growth was 83.7%.

Turning to `Cc1nn(-c2ccccc2)c2c1N=c1s/c(=C\c3ccc(C(F)(F)F)cc3)c(=O)n1CN2`, the growth is 67.8%.

For the compound `O=C(O)CCC(=O)Nc1nnc(-c2ccccc2)s1`, the growth is 102%.

Turning to `Oc1ccc(Cl)cc1Cc1cc(Cl)cc(Cl)c1O`, the growth was 19.8%.

Regarding `O=c1c2cccc(Cl)c2sc2c(NCCCNCCO)nc3ccccc3c12`, the growth is 27.4%.

Take `COc1cc(C2CC(c3cccc(Br)c3)=NN2C(C)=O)cc(OC)c1OC` (stereo unspecified): the growth is -5.96% (active).

Turning to `COc1ccc(-c2nc(NN)c3c(C)nn(-c4ccc(F)cc4)c3n2)cc1`, the growth is 36.2%.

In the case of `CCOC(=O)NCCc1ccccc1`, the growth is 111%.

Turning to `COc1ccccc1/C=C1\Oc2cc(OCCN3CCC(Cc4ccccc4)CC3)ccc2C1=O`, the growth is 93.8%.

Regarding `O=C(COc1ccc(/C=C2\Cc3ccc(Cl)cc3C2=O)cc1)Nc1nc2ccccc2s1`, the growth is 98.9%.

In the case of `CCc1cccc2c3c(sc12)C(c1ccc(F)cc1)C(C#N)=C(N)O3` (stereo unspecified), the growth is 2.76% (active).

For the compound `Cc1ccc(C(=O)N/N=C/c2cccc([N+](=O)[O-])c2)cn1`, the growth is 98.6%.

With `CCOC(=O)C1=C(N)Oc2c(sc3c(C)cccc23)C1c1ccc(Cl)cc1` (stereo unspecified), the growth was 6.36% (active).

Consider `COc1ccc(-n2c(N)c(-c3nc4ccccc4[nH]3)cc(C#N)c2=O)cc1`, for which the growth was 77.2%.

For the compound `Cc1cc2nc3cc(C)c(N)cc3[n+](-c3ccccc3)c2cc1N`, the growth is 50.5%.

For the compound `COc1c(N2CC3CCCN(C(C)=O)C3C2)c(F)cc2c(=O)c(C(=O)N[C@H]3C(O)[C@@H](O)C(CO)O[C@H]3O)cn(C3CC3)c12` (stereo partly specified), the growth is 103%.

As for `COc1ccc(C2CC(c3ccc(Nc4nc(Nc5ccc(F)cc5)nc(Nc5ccc(Cl)cc5)n4)cc3)=NN2C(C)=O)cc1` (stereo unspecified), the growth is 101%.

For `O=c1[nH][n+](-c2ccc(Br)cc2)no1`, the growth is 7.06% (active).

Take `O=C(CSc1nccc(Nc2ccc(S(=O)(=O)Nc3nccs3)cc2)n1)c1ccc(C(F)(F)F)cc1`: the growth was 95.7%.

As to `COc1cc(C2CC(c3ccc(N(C)C)cc3)=NN2C(C)=O)cc(OC)c1OC` (stereo unspecified), the growth is -21.4% (active).

Regarding `COc1ccc2c(c1)c(-c1ccc(-c3cn(C)c4ccc(OC)cc34)o1)cn2C`, the growth is 18%.

`COc1ccc(CN2c3ccccc3CCc3ccccc32)cc1F`: the growth is -16.2% (active).

In the case of `CC(=O)N1N=C(c2ccc(Nc3nc(Nc4ccc(F)cc4)nc(Nc4ccc(Cl)cc4)n3)cc2)CC1c1ccc(Cl)cc1` (stereo unspecified), the growth was 109%.

On to `COc1ccc(OC)c(/C=C/c2nnc(Nc3ccccc3)o2)c1`, for which the growth is 103%.

Consider `COc1cc2cc(Oc3ccc(NC(=O)Nc4ccc(Cl)c(C(F)(F)F)c4)cc3)c(C)nc2cc1OCCN1CCOCC1`, for which the growth was 41.7%.

For `CCOC(=O)C1=C(N)Oc2c(sc3c(C)cccc23)C1c1ccc(F)cc1` (stereo unspecified), the growth is -1.53% (active).

Turning to `NCCCNc1nc2ccccc2c2c(=O)c3cccc(F)c3sc12`, the growth is 44.2%.

On to `CCc1ccc(Oc2c(-c3ccc(OCc4ccc(Cl)cc4)cc3O)n[nH]c2C(F)(F)F)cc1`, for which the growth was 56.6%.

Consider `COc1ccc2sc3c(NCCCNCCO)nc4ccccc4c3c(=O)c2c1`, for which the growth was 45.5%.

Regarding `COc1nc2ccccc2cc1-c1nc2c(cnn2-c2ccc(Br)cc2)c(=O)[nH]1`, the growth is -31.7% (active).

For the compound `Cc1oc2nc[nH]c(=O)c2c1C(=O)/C=C/c1ccc(Br)cc1`, the growth is -9.63% (active).

The test system of a further experiment is UACC-257 melanoma. The experiment is described as above. The following applies: 10 µM unless noted.
`COc1ccc(/C=N/Nc2cc(=O)[nH]c3ccc(Cl)cc23)cc1`: the growth is 81.7%.

Turning to `CCCCCCN(CCCCCC)c1ccc(/C=C2/SC(=O)NC2=O)c(C)c1`, the growth was 103%.

For `CC(=O)Oc1ccccc1C(=O)N=C1[Se]CCCN1C(=O)c1ccccc1OC(C)=O`, the growth is 57.4%.

Consider `CC(C)OC(=O)Nc1ccc(-c2nc(-c3cccc(OCCN4CCOCC4)c3)c(-c3ccnc(Br)c3)[nH]2)cc1`, for which the growth was 33.5%.

As for `Cc1cc2nc3ccc(N=Nc4ccc(N(C)C)cc4)cc3n(-c3ccccc3)c-2cc1=N`, the growth was -95.7% (active).

On to `CCCCn1c(-c2ccc(-c3nc(-c4ccc(Cl)cc4)no3)cc2)nc(-c2ccccc2)c1-c1ccccc1`, for which the growth was 97.8%.

In the case of `Oc1c(I)cc(I)cc1CNCCCN(Cc1ccccn1)Cc1ccccn1`, the growth is -41.5% (active).

With `C/C(=N/NC(N)=S)c1sc(Nc2cccc(Cl)c2)nc1C`, the growth was 101%.

For the compound `Cc1nn(-c2ccccc2)c2c1N=c1s/c(=C\c3ccc(C(F)(F)F)cc3)c(=O)n1CN2`, the growth is -1.84% (active).

On to `O=C(O)CCC(=O)Nc1nnc(-c2ccccc2)s1`, for which the growth is 104%.

Turning to `Oc1ccc(Cl)cc1Cc1cc(Cl)cc(Cl)c1O`, the growth was 74.1%.

Turning to `O=c1c2cccc(Cl)c2sc2c(NCCCNCCO)nc3ccccc3c12`, the growth was 97%.

With `COc1cc(C2CC(c3cccc(Br)c3)=NN2C(C)=O)cc(OC)c1OC` (stereo unspecified), the growth is 81.7%.

Regarding `COc1ccc(-c2nc(NN)c3c(C)nn(-c4ccc(F)cc4)c3n2)cc1`, the growth was 45.3%.

As for `CCOC(=O)NCCc1ccccc1`, the growth is 100%.

On to `COc1ccccc1/C=C1\Oc2cc(OCCN3CCC(Cc4ccccc4)CC3)ccc2C1=O`, for which the growth is 95.1%.

`O=C(COc1ccc(/C=C2\Cc3ccc(Cl)cc3C2=O)cc1)Nc1nc2ccccc2s1`: the growth is 105%.

Take `CCc1cccc2c3c(sc12)C(c1ccc(F)cc1)C(C#N)=C(N)O3` (stereo unspecified): the growth is 74.2%.

With `Cc1ccc(C(=O)N/N=C/c2cccc([N+](=O)[O-])c2)cn1`, the growth is 95.6%.

In the case of `CCOC(=O)C1=C(N)Oc2c(sc3c(C)cccc23)C1c1ccc(Cl)cc1` (stereo unspecified), the growth was 63.4%.

Take `COc1ccc(-n2c(N)c(-c3nc4ccccc4[nH]3)cc(C#N)c2=O)cc1`: the growth is 96.4%.

For the compound `Cc1cc2nc3cc(C)c(N)cc3[n+](-c3ccccc3)c2cc1N`, the growth is 32.6%.

In the case of `COc1c(N2CC3CCCN(C(C)=O)C3C2)c(F)cc2c(=O)c(C(=O)N[C@H]3C(O)[C@@H](O)C(CO)O[C@H]3O)cn(C3CC3)c12` (stereo partly specified), the growth was 103%.

As to `COc1ccc(C2CC(c3ccc(Nc4nc(Nc5ccc(F)cc5)nc(Nc5ccc(Cl)cc5)n4)cc3)=NN2C(C)=O)cc1` (stereo unspecified), the growth was 98.5%.

In the case of `O=c1[nH][n+](-c2ccc(Br)cc2)no1`, the growth is 55%.

For `O=C(CSc1nccc(Nc2ccc(S(=O)(=O)Nc3nccs3)cc2)n1)c1ccc(C(F)(F)F)cc1`, the growth was 99.3%.

Regarding `COc1cc(C2CC(c3ccc(N(C)C)cc3)=NN2C(C)=O)cc(OC)c1OC` (stereo unspecified), the growth is 56.5%.

Regarding `COc1ccc2c(c1)c(-c1ccc(-c3cn(C)c4ccc(OC)cc34)o1)cn2C`, the growth is 90%.

On to `COc1ccc(CN2c3ccccc3CCc3ccccc32)cc1F`, for which the growth is 62%.

Take `CC(=O)N1N=C(c2ccc(Nc3nc(Nc4ccc(F)cc4)nc(Nc4ccc(Cl)cc4)n3)cc2)CC1c1ccc(Cl)cc1` (stereo unspecified): the growth was 104%.

Turning to `COc1ccc(OC)c(/C=C/c2nnc(Nc3ccccc3)o2)c1`, the growth was 117%.

Turning to `COc1cc2cc(Oc3ccc(NC(=O)Nc4ccc(Cl)c(C(F)(F)F)c4)cc3)c(C)nc2cc1OCCN1CCOCC1`, the growth was 14.1%.

Take `CCOC(=O)C1=C(N)Oc2c(sc3c(C)cccc23)C1c1ccc(F)cc1` (stereo unspecified): the growth was 59.2%.

With `NCCCNc1nc2ccccc2c2c(=O)c3cccc(F)c3sc12`, the growth is 93.5%.

As to `CCc1ccc(Oc2c(-c3ccc(OCc4ccc(Cl)cc4)cc3O)n[nH]c2C(F)(F)F)cc1`, the growth was 6.85% (active).

Take `COc1ccc2sc3c(NCCCNCCO)nc4ccccc4c3c(=O)c2c1`: the growth was 92.3%.

In the case of `COc1nc2ccccc2cc1-c1nc2c(cnn2-c2ccc(Br)cc2)c(=O)[nH]1`, the growth was 46.9%.

Take `Cc1oc2nc[nH]c(=O)c2c1C(=O)/C=C/c1ccc(Br)cc1`: the growth is 32.7%.
